From PubChem
DT40 TDP1 no CPT = qHTS for Inhibitors of human tyrosyl-DNA phosphodiesterase 1 (TDP1): qHTS in cells in absence of CPT; Potency, µM (top dose mostly 46.2 µM), without a hit: at the highest dose activity change, negative = growth inhibition, hits mostly inhibitors; AID 686978, 2013; 420,000 compounds, 15% hits; DT40 Tdp1-/- hTDP1 cells, no CPT, ATP luminescence, 48 h; note: potency is the fitted concentration of half-maximal effect; nearly all actives have a fitted effect of over 55% in size
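Compound effects on proliferation are scored in DT40 Tdp1-/-;hTDP1 cells in the absence of CPT. ATP levels (CellTiter-Glo luminescence) are recorded after a ≥48 hr, 37 °C incubation.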
ELG1 DNA repair = inhibitors of ELG1-dependent DNA repair in HEK293T cells | HEK293T ELG1-luciferase reporter, luminescence, 16 h; DNA damage induced by 5-fluorouridine | Potency, µM (highest dose often 46.1 µM), inactives show at the highest dose activity change, negative = inhibition, hits mostly inhibitors | 330,000 compounds, 2.3% hits | AID 504467; note: potency is the fitted concentration of half-maximal effect; nearly all actives have a fitted effect of over 55% in size
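5-Fluorouridine DNA damage + compound/DMSO, 2,000 cells/well, 16 h, 37 °C/5% CO2. ONE-Glo, 30 min RT, luminescence. Readout = decrease in reporter signal.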
DT40 TDP1 CPT = growth inhibition of DT40 Tdp1-/-;hTDP1 cells with camptothecin (screen for TDP1 inhibitors) | chicken DT40 Tdp1-/-;hTDP1 cells + 20 nM CPT, ATP luminescence, 48 h | Potency, µM (titrated, usually from 46.2 µM), for the others: top-dose activity change, negative = growth inhibition, most hits filed as inhibitors | 420,000 compounds, 12% hits; note: potency is the fitted concentration of half-maximal effect; nearly all actives have a fitted effect of over 55% in size
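Chicken DT40 Tdp1-/- cells complemented with human TDP1, 400 cells/well, exposed to compounds plus 20 nM camptothecin for at least 48 h at 37 C; viability read as ATP content by CellTiter-Glo luminescence.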
HT1080 IDH1KD tx = kills HT-1080 cells with IDH1 knockdown | AID 686971 | HT-1080 IDH1 knockdown viability, ATP luminescence, 48 h | 360,000 compounds, 2% hits | Potency, µM (highest dose often 46.1 µM), without a hit: top-dose activity, negative = toxicity, actives largely listed as cytotoxic;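 note: potency is the fitted concentration of half-maximal effect; 0% = DMSO wells and -100% = cell-free medium wells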
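Cytotoxicity counter-line: IDH1KD HT-1080, 48 h, CellTiter-Glo. Curves classed by r2, magnitude and activity.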
HT1080-NT tox = kills 2HG-producing HT-1080-NT fibrosarcoma cells; 360,000 compounds, 1.6% hits; Potency, µM (series often up to 46.1 µM), for inactives: at the highest dose activity, negative = less viability, actives largely listed as cytotoxic; HT-1080-NT fibrosarcoma viability, CellTiter-Glo ATP luminescence, 48 h;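 note: NT is the 2HG producing partner of a matched IDH1 knockdown line; potency is the fitted concentration of half-maximal effect; 0% = DMSO-treated cells and -100% = media-only wells without cells; nearly all actives have a fitted effect of over 55% in size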
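Read-out is CellTiter-Glo luminescence after 10 minutes at room temperature, following 48 hours' compound treatment of HT-1080-NT cells (750 cells/well, RPMI, 5% FBS, 37 degrees C).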
IL1B secr inh = inflammasome signaling inhibition, IL-1 beta readout; AID 743279; 360,000 compounds, 4.7% hits; THP-1 LPS/ATP IL-1B secretion, AlphaLISA, 16 h; hits give low values; activity change, % at 57.5 µM; in the data active = activity change below about -50%; inconclusive = mostly about -30% to -49%
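THP-1 cells pretreated 1 hr with compounds (up to 57.5 uM final), then stimulated with LPS (250 ng/mL final) plus ATP (1.25 mM final); secreted IL-1B measured by AlphaLISA after 16 hr, decreased signal indicating inhibition.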
* hit, by the source's call; ? = inconclusive; . = not tested or not shown; [ ] = another dose, or the depositor's remark. In the library only some 19% were active in any assay of this set; here they are far more common. Unless noted, calls come from the whole dose curve; as a rule, active = well fitted curve in the direction sought with a large enough effect; inconclusive = small, poorly fitted or top-dose-only effect, or another doubt; inactive = no such curve, though single readings can be large; an effect the other way counts as inactive or inconclusive. Unless noted, % is set by controls: 0 for no effect and ±100 for the full control effect.

SMILES	DT40 TDP1 no CPT	ELG1 DNA repair	DT40 TDP1 CPT	HT1080 IDH1KD tx	HT1080-NT tox	IL1B secr inh
CC(=O)c1nc(N2CCN(S(=O)(=O)c3ccc(C)cc3)CC2)c2ccccc2n1	?	.	?	-1%	-5%	.
COc1ccc(N2CC(NC(=O)c3ccc4c(c3)OCO4)CC2=O)cc1OC (stereo unspecified)	5%	.	-2%	.	.	.
Cc1ccc2cc3cc(C(=O)N4CCN(c5ccc(Cl)cc5)CC4)oc3nc2c1	8%	.	9%	.	.	.
CC(=O)Nc1ccccc1OCC(=O)NC(C)c1ccccc1 (stereo unspecified)	-17%	7%	-24%	-3%	14%	-4
CC(C)Cn1c(SCC(=O)Nc2cccc(S(N)(=O)=O)c2)nc2ccccc2c1=O	-22%	16µM*	-25%	?	-21%	-4
COc1c(C)cccc1C(=O)NCc1ccc2c(c1)OCO2	-19%	23%	-1%	5%	5%	2
COc1cc(-c2cc(C(=O)OCC(=O)NC3CC3)c3ccccc3n2)cc(OC)c1OC	18µM*	12µM*	?	-11%	-11%	0
Cc1ccc(S(=O)(=O)N/N=C\C=C\c2ccccc2)cc1	-1%	2%	-2%	1%	-3%	-5
O=[N+]([O-])c1c(NCCO)cc(N2CCCCCC2)c2nonc12	-25%	-1%	7%	2%	4%	0
COc1ccccc1Nc1nn2c(=O)c3ccc(C(=O)NC4CCCCC4)cc3nc2s1	3.7µM*	.	2.3µM*	.	.	.
Cc1cccc(OCC(=O)Nc2nccs2)c1C	-29%	?	?	-17%	-1%	49
O=c1c(-c2ccccc2)nc2cncnc2n1Cc1ccccc1Cl	-49%	.	-22%	.	.	.
CN(C)c1nc(OCCNC(=O)COc2ccc(Cl)cc2Cl)nc(N(C)C)n1	8.2µM*	21µM*	7.3µM*	6%	0%	13
CCOC(=O)c1[nH]c2ccccc2c1NC(=O)c1ccccc1OC	15µM*	.	23µM*	.	.	.
Cn1c(=NC(=O)c2ccc(F)cc2)sc2cc(Br)ccc21	-16%	.	-11%	.	.	.
Cc1cc(NC(=O)CSc2nc3c(c(=O)n2-c2ccccc2)SC(C)C3)no1 (stereo unspecified)	21µM*	12%	?	4%	1%	-2
COc1ccc2c(c1)CC(NC(=O)Nc1cc(Cl)ccc1OC)CO2 (stereo unspecified)	?	.	23µM*	.	.	.
COc1ccc(/C=C2\CCc3ccccc3C2=O)cc1OC	?	?	?	0%	2%	10
CCOC(=O)C1CCN(C(=O)CC(C)c2ccccc2)CC1 (stereo unspecified)	?	.	18µM*	3%	0%	1
Cc1ccc(-n2c(SCc3cccc(F)c3)nc3[nH]ncc3c2=O)cc1C	21µM*	.	21µM*	.	.	.
O=C(Nc1ccc(F)cc1)c1ccc2snnc2c1	-17%	?	-30%	5%	20%	1
COC(=O)CC1C(C)(C)C(=O)C2CC3C4=CC(=O)OC(c5ccoc5)[C@]4(C)CCC3[C@@]1(C)C2=O (stereo partly specified)	-5%	.	2%	.	.	.
CSCCC(=O)Nc1nc(-c2ccccn2)cs1	?	-14%	16µM*	-5%	-16%	17
CC(=O)Nc1cccc(C(=O)N2CCN(S(=O)(=O)c3ccc(C4CCCCC4)cc3)CC2)c1	23µM*	.	?	-16%	-28%	11
COc1ccc(CNC(=O)C2CCC(=O)N(CCCN3CCCC3=O)C2)cc1 (stereo unspecified)	-5%	-7%	-18%	11%	7%	11
SMILES	DT40 TDP1 no CPT	ELG1 DNA repair	DT40 TDP1 CPT	HT1080 IDH1KD tx	HT1080-NT tox	IL1B secr inh
Cc1ccccc1C(=O)Nc1ccc(N(C)C)c2ccccc12	3.7µM*	?	?	-4%	-8%	-12
CCc1ccc(NC(=O)C(=O)NCC(c2cccnc2)N2CCN(C)CC2)cc1 (stereo unspecified)	?	.	-23%	.	.	.
O=C(N/N=C/c1ccc(-c2cccc(C(F)(F)F)c2)o1)c1cccc(F)c1	14µM*	-28%	18µM*	?	?	0
COCCn1c(=N)c(S(=O)(=O)c2ccc(Br)cc2)cc2c(=O)n3ccccc3nc21	21µM*	?	?	10%	5%	3
CCOc1cc(CNCc2cccs2)cc(Br)c1OC	?	6%	?	-12%	-23%	0
CC(=O)c1cccc(NC(=O)CN2C(=O)NC(C)(c3ccc4c(c3)OCCCO4)C2=O)c1 (stereo unspecified)	?	-19%	?	0%	6%	16
O=c1[nH]c2ccc(Cl)cc2c(-c2ccccc2)c1N1CCOCC1	-6%	-8%	-22%	0%	-2%	0
Cc1ccc(NC(=O)Cn2nc(C)c3nn(-c4ccc(Cl)cc4)c(C)c3c2=O)cc1F	16µM*	.	?	.	.	.
CC(O)(c1cccc(F)c1)c1nc(-c2ccoc2)cs1 (stereo unspecified)	?	.	?	?	?	-27
O=C(N/N=C/c1ccc(F)cc1)c1sccc1OCc1ccc(F)cc1	18µM*	13%	16µM*	16µM*	13µM*	46
C=C(C)CNC(=S)NNC(=O)c1cc(C)oc1C	-6%	19%	-2%	20%	22%	19
CC1=NN(C(N)=S)C(=O)C1N=Nc1ccc(Br)cc1 (stereo unspecified)	?	?	21µM*	-7%	-3%	1
COc1cc(F)ccc1-c1cc(C(=O)NCc2cccc(Cl)c2)[nH]n1	?	.	?	-5%	7%	?
